# According to PubChem BioAssay (NCI):
# The panel holds about 79,000 compounds, 15% with a hit somewhere; the sample as a whole holds those more often. Calls of active or inactive are those of the source. Rule as the data show it: active = growth inhibition above about 70%; inactive = the rest.
# Assay: NCI Yeast Anticancer Drug Screen. Data for the mec2-1 strain (AID 157)
# Conditions: S. cerevisiae mec2-1 strain, at 50.0 µM (retest, dose inferred, filed as 5.0), hits give high values
# In short: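 Yeast mec2-1 mutant treated with compound. Readout: growth inhibition vs vehicle controls.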
row,Structure (SMILES),growth inhibition
1,Oc1ccc(/C=C/c2ccc(Cl)cc2)cc1,98% (active)
2,Cc1ccc2[nH]cc(CC(=O)O)c2c1,100% (active)
3,CN(C)c1cc(N)c(Cc2c(N)cc(N(C)C)cc2Cl)c(Cl)c1,97% (active)
4,O=C1c2ccccc2-c2ccc(O)cc21,84% (active)
5,CC(=O)Oc1ccc(OC(C)=O)c2c1CC=CC2,1% (inactive)
6,O=c1c2ccccc2ncn1O,54% (inactive)
7,CC(C)(C)C(=O)CC(c1ccccc1)c1ccccc1,3% (inactive)
8,Cc1cccc(N=NC(C#N)C#N)c1,96% (active)
9,CC(=O)Nc1nc(-c2ccccc2)cs1,4% (inactive)
10,CC(C)c1cc([N+](=O)[O-])c(O)c([N+](=O)[O-])c1,75% (active)
11,CC(C)NC(=O)C(C)O (centres undefined),2% (inactive)
12,CN(C)CNC(=S)S,100% (active)
13,CCCCNC(=O)C(C)O (centres undefined),3% (inactive)
14,COc1cccc(NC(=O)c2c(SC)c(C#N)c(=O)n(N)c2N)c1,99% (active)
15,COc1ccc(/C(C#N)=C/c2cccc(N)c2)cc1,10% (inactive)
16,CCCCC(CC)CNC(=O)CI (centres undefined),22% (inactive)

# Assay: NCI Yeast Anticancer Drug Screen. Data for the sgs1 mgt1 strain (AID 161);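 also: 0% = growth of cultures given vehicle only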
# Conditions: S. cerevisiae sgs1 mgt1 strain, at 5.0 µM (retest, dose inferred, filed as 0.5), hits give high values
# In short: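 Mutant yeast exposed to compound; growth scored against vehicle-only wells.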
row,Structure (SMILES),growth inhibition
1,N#C/C(=N\O)C(N)=O,2% (inactive)
2,COc1ccc(C(N)=O)cc1,-5% (inactive)
3,CC1=C(/C=C/C(C)=C/C(=O)O)C(C)(C)CCC1,3% (inactive)
4,CC(=O)Oc1c(Br)cc(Br)cc1C(OC(C)=O)OC(C)=O,19% (inactive)
5,CCCCCCN(CCCCCC)CCCCCCCCCCCO,10% (inactive)
6,COc1cccc(NC(=O)c2c(SC)n[nH]c2N)c1,35% (inactive)
7,O=C(O)/C=C\C(=O)NNc1ccccc1,5% (inactive)
8,Oc1ccc(Cc2cccc(Cl)c2)c(O)c1,-4% (inactive)
9,C=COC(=O)c1ccccc1C(=O)OCCCC,5% (inactive)
10,O=C(O)c1ccc(-c2ccccc2)cc1,12% (inactive)
11,N#CC(c1ccccc1)C(c1ccccc1)c1ccccc1 (centres undefined),9% (inactive)
12,CC(C)(C)c1cc([N+](=O)[O-])c(O)c([N+](=O)[O-])c1,15% (inactive)
13,CSC(SC)=C(C#N)C(=O)Nc1cccc(Cl)c1,65% (inactive)
14,CCOC(=O)C(NC(C)=O)C(=O)c1ccccc1 (centres undefined),0% (inactive)
15,O=[N+]([O-])/C=C/c1cccs1,69% (inactive)
16,C/C(=N\Nc1ccc(Cl)cc1)C(=O)O,14% (inactive)
17,CC(=O)Nc1ccc(/C=N/NC(=S)NCC(C)C)cc1,-1% (inactive)
18,CCCCN(CCCC)C(=O)C(C)OC(C)=O (centres undefined),-3% (inactive)
19,C=CCCCCCCCCC(=O)NN,15% (inactive)
20,C1CCC(CCCc2nn[nH]n2)CC1,-2% (inactive)

row,Structure (SMILES),growth inhibition
1,CSS(C)(=O)=O,10% (inactive)
2,Clc1ccc(-n2ncc3c(Cl)nc(Cl)nc32)cc1,100% (active)
3,C(CCc1nn[nH]n1)CCC1CCCCC1,11% (inactive)
4,Oc1ccc(/C=C/c2ccc(Cl)cc2)cc1,4% (inactive)
5,Cc1ccc2[nH]cc(CC(=O)O)c2c1,99% (active)
6,CN(C)c1cc(N)c(Cc2c(N)cc(N(C)C)cc2Cl)c(Cl)c1,-4% (inactive)
7,O=C1c2ccccc2-c2ccc(O)cc21,28% (inactive)
8,CC(=O)Oc1ccc(OC(C)=O)c2c1CC=CC2,2% (inactive)
9,O=c1c2ccccc2ncn1O,8% (inactive)
10,CC(C)(C)C(=O)CC(c1ccccc1)c1ccccc1,5% (inactive)
11,Cc1cccc(N=NC(C#N)C#N)c1,24% (inactive)
12,CC(=O)Nc1nc(-c2ccccc2)cs1,-2% (inactive)
13,CC(C)c1cc([N+](=O)[O-])c(O)c([N+](=O)[O-])c1,13% (inactive)
14,CC(C)NC(=O)C(C)O (centres undefined),2% (inactive)
15,CN(C)CNC(=S)S,100% (active)
16,CCCCNC(=O)C(C)O (centres undefined),0% (inactive)
17,COc1cccc(NC(=O)c2c(SC)c(C#N)c(=O)n(N)c2N)c1,7% (inactive)
18,COc1ccc(/C(C#N)=C/c2cccc(N)c2)cc1,1% (inactive)
19,CCCCC(CC)CNC(=O)CI (centres undefined),6% (inactive)

# Same assay, conditions: S. cerevisiae sgs1 mgt1 strain, at 50.0 µM (retest, dose inferred, filed as 5.0), hits give high values
row,Structure (SMILES),growth inhibition
1,N#C/C(=N\O)C(N)=O,83% (active)
2,COc1ccc(C(N)=O)cc1,3% (inactive)
3,CC1=C(/C=C/C(C)=C/C(=O)O)C(C)(C)CCC1,83% (active)
4,CC(=O)Oc1c(Br)cc(Br)cc1C(OC(C)=O)OC(C)=O,99% (active)
5,CCCCCCN(CCCCCC)CCCCCCCCCCCO,99% (active)
6,COc1cccc(NC(=O)c2c(SC)n[nH]c2N)c1,99% (active)
7,O=C(O)/C=C\C(=O)NNc1ccccc1,98% (active)
8,Oc1ccc(Cc2cccc(Cl)c2)c(O)c1,97% (active)
9,C=COC(=O)c1ccccc1C(=O)OCCCC,37% (inactive)
10,O=C(O)c1ccc(-c2ccccc2)cc1,69% (inactive)
11,N#CC(c1ccccc1)C(c1ccccc1)c1ccccc1 (centres undefined),92% (active)
12,CC(C)(C)c1cc([N+](=O)[O-])c(O)c([N+](=O)[O-])c1,74% (active)
13,CSC(SC)=C(C#N)C(=O)Nc1cccc(Cl)c1,99% (active)
14,CCOC(=O)C(NC(C)=O)C(=O)c1ccccc1 (centres undefined),-1% (inactive)
15,O=[N+]([O-])/C=C/c1cccs1,100% (active)
16,C/C(=N\Nc1ccc(Cl)cc1)C(=O)O,99% (active)
17,CC(=O)Nc1ccc(/C=N/NC(=S)NCC(C)C)cc1,7% (inactive)
18,CCCCN(CCCC)C(=O)C(C)OC(C)=O (centres undefined),6% (inactive)
19,C=CCCCCCCCCC(=O)NN,92% (active)
20,C1CCC(CCCc2nn[nH]n2)CC1,51% (inactive)

row,Structure (SMILES),growth inhibition
1,CSS(C)(=O)=O,99% (active)
2,Clc1ccc(-n2ncc3c(Cl)nc(Cl)nc32)cc1,99% (active)
3,C(CCc1nn[nH]n1)CCC1CCCCC1,95% (active)
4,Oc1ccc(/C=C/c2ccc(Cl)cc2)cc1,97% (active)
5,Cc1ccc2[nH]cc(CC(=O)O)c2c1,100% (active)
6,CN(C)c1cc(N)c(Cc2c(N)cc(N(C)C)cc2Cl)c(Cl)c1,98% (active)
7,O=C1c2ccccc2-c2ccc(O)cc21,93% (active)
8,CC(=O)Oc1ccc(OC(C)=O)c2c1CC=CC2,10% (inactive)
9,O=c1c2ccccc2ncn1O,98% (active)
10,CC(C)(C)C(=O)CC(c1ccccc1)c1ccccc1,30% (inactive)
11,Cc1cccc(N=NC(C#N)C#N)c1,95% (active)
12,CC(=O)Nc1nc(-c2ccccc2)cs1,23% (inactive)
13,CC(C)c1cc([N+](=O)[O-])c(O)c([N+](=O)[O-])c1,78% (active)
14,CC(C)NC(=O)C(C)O (centres undefined),5% (inactive)
15,CN(C)CNC(=S)S,100% (active)
16,CCCCNC(=O)C(C)O (centres undefined),4% (inactive)
17,COc1cccc(NC(=O)c2c(SC)c(C#N)c(=O)n(N)c2N)c1,99% (active)
18,COc1ccc(/C(C#N)=C/c2cccc(N)c2)cc1,27% (inactive)
19,CCCCC(CC)CNC(=O)CI (centres undefined),73% (active)
